# Screening data as filed in PubChem.
# KKLEB tox: cytotoxicity in KKLEB CF airway cells, primary screen, cytotoxicity control for CF NF-kB inhibitor project, cell-based, uHTS, fluorescence assay plates | KKLEB CF airway cells viability, ATPlite luminescence, overnight; active compounds read low; cells stimulated with P. aeruginosa culture filtrate | activity change (cytotoxicity), % at 5 µM | 0.36% of 360,000 active | AID 602141, 2011;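 active = corrected activity change at or below -50% at 5 µM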
# hiPSC survival: enhancers of single-cell hiPSC survival, primary screen, ATPlite luminescence; 100% = ROCK inhibitor wells, 0% = DMSO; survival enhancement, % at 20 µM; 0.044% of 360,000 active; in the data active = survival enhancement above about 18%;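 note: cells exposed to compounds for 16 hours before the ATP read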
# C8 TRAIL sens: viability loss with TRAIL in NB7+C8 cells, primary screen, TRAIL sensitizer project, cell-based, ATPlite luminescence; AID 624354, 2012; inhibition (viability loss, TRAIL sensitization), % at 10 µM; 1% of 360,000 active;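 active = compounds causing at least 50% loss of cell viability in the single-dose screen, relative to plate controls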
# HIF-2a inh: HIF-2a reporter inhibitors, primary screen, luminescence, 786-0 RCC cells | 786-0 RCC cells HIF-2a reporter, luciferase luminescence, overnight | inhibition, % at 18.8 µM | 0.72% of 360,000 active | AID 624352, 2012;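 active = inhibition of the luminescence signal of 40% or more relative to plate controls, in a single-dose primary screen at 18.75 µM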
# PPC-1+TRAIL kill: compounds killing PPC-1 cancer cells with TRAIL present, primary screen, TRAIL potentiator project, ATPLite luminescence, uHTS; PPC-1 cells + TRAIL, ATPLite viability luminescence; cell killing (% activity), % at 4 µM or 5 µM; 0.41% of 220,000 active; AID 1443, 2008;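 active = cell killing above 50% in the first pass at 4 µM, then a duplicate retest at 5 µM averaging 50% or more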;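 note: plate controls were cells with TRAIL plus DMSO for no effect and medium-only wells lacking cells for full effect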
# CF NFkB block: inhibitors of PAF-induced NF-kB signaling, primary screen, cell-based, GFP fluorescence, uHTS; 0.86% of 360,000 active; KKLEB NF-kB-GFP reporter, GFP fluorescence overnight; inhibition, % at 5 µM; AID 588850, 2011;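 active = at least 50% inhibition at 5 µM, scaled per plate between neutral and stimulator controls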;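 note: PAF is a Pseudomonas aeruginosa culture filtrate used as stimulus; plate controls were PAF-stimulated DMSO wells for no effect and unstimulated DMSO wells for full effect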
# Mdm2-MdmX confirm: retested Mdm2-MdmX interaction blockers, confirmation, cell-based, luminescence, single concentration, set 2; shares compounds with HIF-2a inh; SaOS-2 split-luciferase Mdm2/MdmX complementation; inhibition, % at 8 µM; 99% of 740 active; AID 504601, 2011;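 active = mean inhibition of the luminescence signal across two replicates at or above 26 percent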
# HIF-2a conf: HIF-2a reporter inhibitor retest, confirmation, luminescence, 786-0 RCC cells. inhibition, % at 18.8 µM. AID 651580, 2012. shares compounds with HIF-2a inh. 56% of 1,800 active. HIF-2a luciferase reporter luminescence, overnight;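 active = mean inhibition across four replicates of at least 40 percent at the single tested concentration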
# HIF-1a cs: HIF-1a luciferase reporter signal reduction – MiaPaCa-2 cells, single concentration, counter-screen for HIF-2a inhibitor project, confirmation; shares compounds with HIF-2a inh; MiaPaCa-2 HIF-1a luciferase reporter, desferoxamine, overnight; inhibition, % at 18.8 µM; 72% of 1,800 active;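 active = mean inhibition of the reporter signal across four replicates at the single tested dose of 50% or more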
# * hit, by the source's call; / = not tested or not shown. Hits are enriched below; roughly 2.2% of the tested compounds scored in any of these assays.
SMILES,KKLEB tox,hiPSC survival,C8 TRAIL sens,HIF-2a inh,PPC-1+TRAIL kill,CF NFkB block,HIF-2a conf,HIF-1a cs,others
Cc1ccc(C(=O)Nc2cccc(-c3ccc(N4CCOCC4)nn3)c2)cc1C,-10,0,44,-177,/,26,/,/,
COc1ccc(C(C(=O)NC2CCCCC2)N(C(=O)CCl)c2ccc(Cl)cc2)cc1 (configuration not stated),-99*,-2,96*,27,62*,97*,/,/,Mdm2-MdmX confirm=98*
COc1ccc(NC(=O)/C(Cl)=C(/Cl)S(=O)(=O)Cc2ccccc2)cn1,-53*,13,24,94*,27,84*,100*,106*,
CCOc1ccc(C(=O)/C=C/c2cc(OC)c(OC)c(OC)c2)cc1,-25,0,15,66*,11,5,53*,103*,
N#Cc1c(N)n(C2CCCCC2)c2nc3ccccc3nc12,-21,-1,-1,42*,14,17,16,77*,
S=C(Nc1cc(Cl)cc(Cl)c1)NC1CCN(Cc2ccccc2)CC1,-29,1,6,42*,/,31,12,107*,
Cc1cc(C(=O)COC(=O)c2ccccc2O)c(C)n1CC1CCCO1 (configuration not stated),-22,-6,87*,90*,/,31,95*,98*,
CC1=C(C(=O)OCc2ccccc2)C(c2ccccc2Br)NC(=O)N1 (configuration not stated),3,-1,-4,32,/,-1,/,/,
Cc1cc(SCC(=O)NC(=O)c2cccn2C)nc2ccccc12,-5,1,9,3,-1,-11,/,/,
COc1ccc([N+](=O)[O-])c(S(=O)(=O)c2ccccc2)n1,-55*,0,16,82*,-4,85*,88*,84*,Mdm2-MdmX confirm=103*
Cc1ccc(S(=O)(=O)NCCSc2nnnn2-c2ccc(C(N)=O)cc2)cc1,-1,4,-10,23,-10,-20,/,/,
COc1ccccc1N1C(=O)C2CC(C)=C(C)CC2C1=O (configuration not stated),-12,-1,-3,9,-4,-6,/,/,
COc1ccc(-c2oc3ccccc3c(=O)c2OC(C)=O)cc1,5,3,29,-51,10,24,/,/,Mdm2-MdmX confirm=93*
NC(=O)NC(=O)COC(=O)/C=C/c1cccc(Br)c1,11,3,1,6,-7,-11,/,/,
O=C(NCc1ccccc1)C1C(c2ccc3c(c2)OCO3)=Nc2ccccc2N1C(=O)c1ccco1 (configuration not stated),/,/,10,-173,/,/,/,/,
COC(=O)c1cc(=O)n(Cc2cccs2)c(=Nc2ccccc2)s1,-8,0,-15,25,-7,13,/,/,
Clc1ccc(-n2nnc(-c3nccs3)n2)cc1Cl,-2,-2,35,-203,23,-30,/,/,
NC(=O)c1sc2nc(-c3ccco3)ccc2c1N,-15,2,-9,-27,18,14,/,/,
COc1ccccc1[C@@]1(C)ON(c2ccccc2C(F)(F)F)C1=O,1,2,29,66*,/,45,24,101*,
CCC(CC)C(=O)N(C)c1c(C)nc2c(OCc3ccc(OC(F)F)cc3)cccn12,-12,2,-10,-8,/,-24,/,/,
COC(=O)N1C(=O)[C@](c2ccccc2)(C2CCCCC2)N1C(=O)OC,8,-1,13,26,/,40,/,/,
Cc1ccc(C(=O)Nc2sc3c(c2C#N)CCCCC3)cc1C,-2,-2,6,-211,13,11,/,/,
Cc1c(/C(O)=C2/C(=O)C(=O)N(Cc3cccnc3)C2c2ccccn2)cnn1-c1ccccc1 (configuration not stated),3,-1,6,67*,10,4,52*,56*,
OC(COc1ccc(CNCCc2ccc(C(F)(F)F)cc2)cc1)CN1CCCCC1 (configuration not stated),-8,-5,9,23,22,11,/,/,Mdm2-MdmX confirm=104*
N#CCCN(C(=O)COC(=O)c1cc(=O)[nH]c2ccccc12)c1ccccc1,-6,6,-5,10,/,-5,/,/,
SMILES,KKLEB tox,hiPSC survival,C8 TRAIL sens,HIF-2a inh,PPC-1+TRAIL kill,CF NFkB block,HIF-2a conf,HIF-1a cs,others
CCCCOC(=O)c1ccc(NC(=S)NC(=O)c2c(Br)c(C)nn2C)cc1,-3,-1,-13,46*,9,7,56*,19,
COc1ccc(C(=O)/C=C/C(=O)N(Cc2ccccc2)C(C(=O)NC2CCCCC2)c2ccncc2)c(O)c1 (configuration not stated),-14,-4,-5,40*,11,15,5,48,
O=C(/C=C/c1ccccc1)CC(O)(c1ccccc1)C(F)(F)C(F)F (configuration not stated),-34,-1,20,70*,0,23,53*,106*,
COC(=O)COc1ccc(S(=O)(=O)NCCC2=CCCCC2)cc1Cl,12,1,-23,57*,8,-10,22,-9,
COc1ccc(S(=O)(=O)NCC2CCCN(C(=O)CC3CCCC3)C2)cc1 (configuration not stated),0,2,-4,2,8,-18,/,/,
CC[N+]1(C)CCC(O)(/C=C/c2ccccc2)C(C(=O)/C=C/c2ccccc2)C1 (configuration not stated),-15,-3,18,90*,/,40,46*,103*,
COC(=O)Cc1ccc(NC(=O)c2ccc(C(C)(C)C)cc2)cc1,-8,-4,74*,90*,40,5,94*,40,
O=C(NC1CCCCC1)C(c1cccnc1)N(C(=O)CCl)c1cccc(Cl)c1 (configuration not stated),-63*,-2,98*,62*,12,54*,98*,106*,Mdm2-MdmX confirm=103*
Cc1ccccc1-c1cc(C(=O)NCc2cccc(C(F)(F)F)c2)n(CC2CC(c3cccnc3)=NO2)n1 (configuration not stated),-6,2,2,-4,/,2,/,/,
c1ccc(COc2ncnc3c2ncn3CCCN2CCN(c3ccccn3)CC2)cc1,-10,3,13,5,/,1,/,/,
